# Experimental data reported in PubChem BioAssay AID740 (SRMLSC, 2007).
# The campaign covered roughly 96,000 compounds. About 65 (0.07%) were called active. The entries come from a sample that favours actives as a whole. A number with no mark means an inactive call. No stated cut-off is given here; in the data, active means inhibition above about 25%; inactive means the rest.
# Assay: unspecified inhibition readout at 50 µM (AID 740)
# Conditions: unspecified screen; active compounds read high
row,SMILES,inhibition
1,CCc1ccc(/C=C/C(=O)c2c(C)cc(C)[nH]c2=O)cc1,24.9%
2,CCOC(=O)c1cnn(-c2ccccc2)c1-n1cccc1C(=O)C(=O)Nc1ccc(F)cc1,0.4%
3,COc1ccc(Br)cc1C(=O)Nc1ccc(N2CCN(S(C)(=O)=O)CC2)cc1,0.77%
4,CN=C(Nc1cc(C)nn1CCC#N)c1ccc(F)cc1,0.15%
5,CCOC(=O)c1c(NC(=O)CN2CCOCC2)sc2c1CC(C)(C)OC2,1.02%
6,CNC(=O)c1ccc(Oc2ccc(C(=O)NC)cc2)cc1,0.48%
7,Cn1nc([N+](=O)[O-])nc1Sc1ccc(C(C)(C)C)cc1,9.59%
8,CCNc1nnc(-c2ccccc2OC)s1,inactive
9,CN1C(=O)c2cccc3c(S(=O)(=O)Nc4ccccn4)ccc1c23,3.37%
10,NC(=S)NNc1cccc(Cl)c1,inactive
11,O=C(c1cnn2c(C(F)(F)F)cc(-c3ccccc3)nc12)N1CCOCC1,37.1% (active)
12,CCc1c(C)nc2[nH]nc(NC(=O)C(F)(F)F)n2c1=O,1.45%
13,CCOC(=O)CC(=O)CSc1nnc2sc3ccccc3n12,6.25%
14,O=C(c1cnn2c(C(F)(F)F)cc(-c3ccc(Br)cc3)nc12)N1CCOCC1,1.01%
15,COc1ccc(C2NC(=O)NC3=C2CCc2ccccc23)cc1 (stereo not drawn),66.1% (active)
16,c1ccc(NC2=Nc3ccccc3CS2)cc1,0.05%
17,O=C(Nc1cccc(O)c1)c1noc2c1CCc1ccccc1-2,66.5% (active)
18,NC(=O)CSc1nnc2sc3ccccc3n12,20.1%
19,S=C(Nc1ccccc1)N1CCn2c1nc1ccccc12,69.1% (active)
20,O=C(CN1CCN(c2ncccn2)CC1)NCCC1=CCCCC1,50.1% (active)
21,CC(=O)Nc1cc(-c2nn(C)c(=O)c3ccccc23)ccc1N1CCCCC1,inactive
22,Cc1cc(C(=O)Nc2c(C)n(C)n(-c3ccccc3)c2=O)cs1,28.9% (active)
23,COc1ccc(-c2noc(CCN3C(=O)c4ccccc4C3=O)n2)cc1OC,0.08%
24,CC(C)c1cc(NC(=O)C(C)(C)C)cc(C(C)C)c1O,0.31%
25,CCS(=O)(=O)Nc1cc(-c2nc3cccnc3s2)ccc1C,0.46%
26,COc1ccc(-c2cc(C(F)(F)F)nc(N3CCN(Cc4ccccc4)CC3)n2)cc1OC,inactive
27,CCN1CCN(CC(O)COc2ccc(C(C)=O)cc2)CC1 (stereo not drawn),0.4%
28,O=C1CSC(=S)N1c1cccnc1,inactive
